Measurements published in the supplement of paper PMC10849652.
Of roughly 7,900 targets only a part is listed; those with a hit were picked by preference. About 0.6% of all pairs of compound and target were hits. A number with no mark means an inactive call.

Experiments:
Assay in all cases: log2 fold change, soluble protein after heating vs DMSO (PISA); higher = thermal stabilisation; K562 cells, 10 uM, 30 min; active = over 0.2 and 3.5 SD of the protein, either way, in both replicates (recomputed)
[1] = compound: C#Cc1cccc(Nc2ncnc3cc(OCCOC)c(OCCOC)cc23)c1 [erlotinib]
Method in brief: (§1)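 K562 cells at 2×10^6 cells/mL were treated for 30 min with 10 μM compound, and aliquots were heated for 3 min over 48°C-58°C before pooling. Extraction used PBS with 0.5% NP-40 at 4°C, and soluble protein was the supernatant after 21,000xg for 90 min, measured by TMTpro 16plex LC-MS/MS with channel sums equalised. Thermal stability values, relative to control samples and from duplicates, are log2 fold changes.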

[2] = compound: C/C(=N\NC(=O)C1=CC(=CC=C1)S(=O)(=O)N2CCOCC2)/C3=C(C=CC(=C3)Cl)O
Method in brief: as §1

[3] = compound: C1=CC(=C(C=C1Cl)C2=NC3=NC=CN=C3C(=N2)NC4=CC=NC=C4)F
Method in brief: as §1

[4] = compound: C1=CC(=CC=C1C2=NC3=C(N2)C=C(C=C3)C(=O)N)OC4=CC=C(C=C4)Cl
Method in brief: as §1

[5] = compound: C1=CC2=C(C=CC(=C2)/C=C\3/C(=O)NC(=NCC4=CC=CS4)S3)N=C1
Method in brief: as §1

[6] = compound: C1=CC2=NC=CN=C2C=C1/C=C/3\C(=O)NC(=O)S3
Method in brief: as §1

[7] = compound: C1=CC=C(C=C1)C2=NC(=C(N2)C3=CC=NC=C3)C4=CC(=C(C=C4)Cl)O
Method in brief: as §1

[8] = compound: C1=CC=C2C(=C1)C3=NNC4=CC=CC(=C43)C2=O
Method in brief: as §1

[9] = compound: C1CCN(C1)C(=O)NC2=CC=CC(=C2)NC3=NC=C(C(=N3)NCCC4=CN=CN4)Br
Method in brief: as §1

[10] = compound: C1CN(CCC1(CC2=CC=C(C=C2)Cl)N)C3=NC=NC4=C3C=CN4
Method in brief: as §1

Chain of UniProt P29966 (P29966 whole entry, looked up): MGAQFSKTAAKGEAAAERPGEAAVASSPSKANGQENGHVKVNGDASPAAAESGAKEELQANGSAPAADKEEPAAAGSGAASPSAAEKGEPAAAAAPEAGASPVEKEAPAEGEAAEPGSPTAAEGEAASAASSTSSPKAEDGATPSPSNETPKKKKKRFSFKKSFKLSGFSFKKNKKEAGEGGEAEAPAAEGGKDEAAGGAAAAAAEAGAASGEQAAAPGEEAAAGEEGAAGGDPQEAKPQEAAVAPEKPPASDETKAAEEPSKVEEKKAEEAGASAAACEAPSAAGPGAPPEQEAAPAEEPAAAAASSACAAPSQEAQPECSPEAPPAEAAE
Chain of UniProt Q86UP2 (Q86UP2 whole entry, looked up): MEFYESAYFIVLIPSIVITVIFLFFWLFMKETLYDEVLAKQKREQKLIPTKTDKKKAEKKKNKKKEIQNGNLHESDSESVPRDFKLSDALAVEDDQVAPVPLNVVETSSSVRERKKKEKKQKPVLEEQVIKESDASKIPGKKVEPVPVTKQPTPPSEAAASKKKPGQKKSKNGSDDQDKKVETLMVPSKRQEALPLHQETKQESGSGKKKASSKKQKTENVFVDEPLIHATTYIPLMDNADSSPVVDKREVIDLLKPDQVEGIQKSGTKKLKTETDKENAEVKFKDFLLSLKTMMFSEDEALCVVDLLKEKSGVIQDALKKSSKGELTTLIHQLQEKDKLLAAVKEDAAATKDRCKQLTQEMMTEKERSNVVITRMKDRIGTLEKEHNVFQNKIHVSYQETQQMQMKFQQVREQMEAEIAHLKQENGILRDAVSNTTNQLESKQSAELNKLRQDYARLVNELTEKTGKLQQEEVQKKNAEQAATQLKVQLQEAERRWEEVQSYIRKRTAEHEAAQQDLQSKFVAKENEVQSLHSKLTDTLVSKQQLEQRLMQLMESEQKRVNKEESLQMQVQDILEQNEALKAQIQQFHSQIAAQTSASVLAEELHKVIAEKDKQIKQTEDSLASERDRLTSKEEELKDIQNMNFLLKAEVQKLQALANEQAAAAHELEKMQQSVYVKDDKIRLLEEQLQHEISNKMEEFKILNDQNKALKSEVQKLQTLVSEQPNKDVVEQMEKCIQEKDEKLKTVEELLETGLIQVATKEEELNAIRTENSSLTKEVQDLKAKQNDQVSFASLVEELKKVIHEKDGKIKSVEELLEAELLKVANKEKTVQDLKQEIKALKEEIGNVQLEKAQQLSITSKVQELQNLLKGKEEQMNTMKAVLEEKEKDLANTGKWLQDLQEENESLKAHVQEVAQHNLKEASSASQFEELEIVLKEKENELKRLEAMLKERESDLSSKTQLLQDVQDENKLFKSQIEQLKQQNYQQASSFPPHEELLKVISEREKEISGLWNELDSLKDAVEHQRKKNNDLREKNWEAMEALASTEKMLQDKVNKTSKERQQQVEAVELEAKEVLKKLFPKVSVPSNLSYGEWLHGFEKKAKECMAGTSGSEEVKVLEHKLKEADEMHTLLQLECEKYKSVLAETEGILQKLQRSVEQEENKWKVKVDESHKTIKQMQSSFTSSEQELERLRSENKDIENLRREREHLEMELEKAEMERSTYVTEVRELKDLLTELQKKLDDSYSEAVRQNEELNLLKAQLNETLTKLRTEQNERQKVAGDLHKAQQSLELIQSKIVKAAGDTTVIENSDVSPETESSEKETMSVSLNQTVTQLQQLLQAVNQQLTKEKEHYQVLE
Chain of UniProt O43766 (O43766 whole entry, looked up): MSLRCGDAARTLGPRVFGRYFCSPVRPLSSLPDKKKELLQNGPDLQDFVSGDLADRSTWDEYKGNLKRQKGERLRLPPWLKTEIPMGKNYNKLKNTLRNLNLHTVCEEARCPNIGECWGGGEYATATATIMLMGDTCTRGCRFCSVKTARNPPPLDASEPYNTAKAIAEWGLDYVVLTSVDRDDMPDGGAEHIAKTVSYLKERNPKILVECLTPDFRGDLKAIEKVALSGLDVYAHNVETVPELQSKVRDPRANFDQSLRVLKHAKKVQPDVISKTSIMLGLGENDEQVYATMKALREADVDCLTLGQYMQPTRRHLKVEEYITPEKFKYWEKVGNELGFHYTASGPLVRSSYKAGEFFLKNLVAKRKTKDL
Chain of UniProt Q14739 (Q14739 whole entry, looked up): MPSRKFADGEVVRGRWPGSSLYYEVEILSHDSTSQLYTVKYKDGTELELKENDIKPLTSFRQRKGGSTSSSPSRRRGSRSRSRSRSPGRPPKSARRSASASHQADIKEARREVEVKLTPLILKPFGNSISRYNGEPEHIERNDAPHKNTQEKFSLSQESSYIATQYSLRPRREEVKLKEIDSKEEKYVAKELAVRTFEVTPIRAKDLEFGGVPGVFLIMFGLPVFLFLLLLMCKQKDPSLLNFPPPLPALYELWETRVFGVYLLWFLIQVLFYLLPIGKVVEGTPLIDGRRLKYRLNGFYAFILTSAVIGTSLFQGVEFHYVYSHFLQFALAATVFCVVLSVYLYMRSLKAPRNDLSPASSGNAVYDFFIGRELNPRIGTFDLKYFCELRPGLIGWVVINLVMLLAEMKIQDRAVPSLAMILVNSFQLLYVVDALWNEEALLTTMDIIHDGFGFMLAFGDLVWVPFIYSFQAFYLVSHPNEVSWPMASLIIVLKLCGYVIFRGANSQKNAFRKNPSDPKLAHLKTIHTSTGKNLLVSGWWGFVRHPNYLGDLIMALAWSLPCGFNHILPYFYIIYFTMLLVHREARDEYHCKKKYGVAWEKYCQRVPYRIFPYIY
Chain of UniProt O60333 (O60333 whole entry, looked up): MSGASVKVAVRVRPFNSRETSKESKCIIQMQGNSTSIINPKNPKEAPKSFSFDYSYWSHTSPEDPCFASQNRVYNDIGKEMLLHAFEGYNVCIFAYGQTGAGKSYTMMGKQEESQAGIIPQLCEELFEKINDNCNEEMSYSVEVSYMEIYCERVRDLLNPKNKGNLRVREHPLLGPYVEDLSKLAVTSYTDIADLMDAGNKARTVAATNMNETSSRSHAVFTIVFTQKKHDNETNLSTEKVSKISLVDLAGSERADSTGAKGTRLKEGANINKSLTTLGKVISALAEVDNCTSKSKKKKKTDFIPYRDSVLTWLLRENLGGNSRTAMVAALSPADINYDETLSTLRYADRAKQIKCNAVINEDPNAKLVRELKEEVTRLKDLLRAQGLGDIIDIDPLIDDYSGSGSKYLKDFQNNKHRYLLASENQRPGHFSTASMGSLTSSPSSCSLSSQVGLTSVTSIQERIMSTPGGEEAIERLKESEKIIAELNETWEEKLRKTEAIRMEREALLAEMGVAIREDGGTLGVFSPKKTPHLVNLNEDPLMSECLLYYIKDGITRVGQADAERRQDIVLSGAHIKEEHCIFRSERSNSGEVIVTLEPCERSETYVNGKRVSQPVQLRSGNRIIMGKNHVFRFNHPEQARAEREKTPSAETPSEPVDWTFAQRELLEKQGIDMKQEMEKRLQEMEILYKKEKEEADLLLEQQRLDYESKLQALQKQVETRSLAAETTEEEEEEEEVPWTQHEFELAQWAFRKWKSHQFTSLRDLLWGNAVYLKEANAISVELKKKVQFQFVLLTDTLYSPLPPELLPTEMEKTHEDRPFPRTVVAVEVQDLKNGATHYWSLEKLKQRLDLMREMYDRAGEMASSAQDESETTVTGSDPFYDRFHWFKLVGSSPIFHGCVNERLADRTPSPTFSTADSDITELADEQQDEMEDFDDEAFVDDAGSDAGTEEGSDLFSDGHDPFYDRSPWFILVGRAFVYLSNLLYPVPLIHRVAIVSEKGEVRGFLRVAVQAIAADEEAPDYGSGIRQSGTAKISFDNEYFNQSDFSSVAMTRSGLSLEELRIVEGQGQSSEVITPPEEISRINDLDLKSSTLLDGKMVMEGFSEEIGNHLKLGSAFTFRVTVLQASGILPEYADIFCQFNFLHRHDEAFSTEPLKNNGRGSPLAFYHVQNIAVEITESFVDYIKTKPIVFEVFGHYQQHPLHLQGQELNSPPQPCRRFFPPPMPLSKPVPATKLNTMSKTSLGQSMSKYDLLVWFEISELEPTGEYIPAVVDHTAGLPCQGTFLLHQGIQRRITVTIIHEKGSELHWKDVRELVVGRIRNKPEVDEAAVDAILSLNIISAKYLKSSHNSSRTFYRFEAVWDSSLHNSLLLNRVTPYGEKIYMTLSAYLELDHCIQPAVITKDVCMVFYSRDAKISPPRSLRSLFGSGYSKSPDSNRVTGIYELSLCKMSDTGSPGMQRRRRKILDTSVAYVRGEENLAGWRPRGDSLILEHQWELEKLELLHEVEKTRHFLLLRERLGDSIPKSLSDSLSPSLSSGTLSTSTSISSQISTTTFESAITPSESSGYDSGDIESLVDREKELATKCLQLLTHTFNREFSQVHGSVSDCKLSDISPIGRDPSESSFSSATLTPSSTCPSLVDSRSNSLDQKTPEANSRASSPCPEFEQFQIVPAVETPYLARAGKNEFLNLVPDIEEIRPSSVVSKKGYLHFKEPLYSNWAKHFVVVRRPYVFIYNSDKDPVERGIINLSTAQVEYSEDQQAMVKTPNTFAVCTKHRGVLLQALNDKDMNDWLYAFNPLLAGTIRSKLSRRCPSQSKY
Chain of UniProt P22692 (P22692 whole entry, looked up): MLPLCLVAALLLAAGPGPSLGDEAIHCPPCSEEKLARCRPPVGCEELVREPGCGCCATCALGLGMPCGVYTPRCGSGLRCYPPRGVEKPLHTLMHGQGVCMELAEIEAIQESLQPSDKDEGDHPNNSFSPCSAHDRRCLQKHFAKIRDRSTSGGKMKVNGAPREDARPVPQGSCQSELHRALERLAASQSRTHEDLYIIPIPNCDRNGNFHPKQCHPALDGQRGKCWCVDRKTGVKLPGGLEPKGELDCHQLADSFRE
Chain of UniProt P49006 (P49006 whole entry, looked up): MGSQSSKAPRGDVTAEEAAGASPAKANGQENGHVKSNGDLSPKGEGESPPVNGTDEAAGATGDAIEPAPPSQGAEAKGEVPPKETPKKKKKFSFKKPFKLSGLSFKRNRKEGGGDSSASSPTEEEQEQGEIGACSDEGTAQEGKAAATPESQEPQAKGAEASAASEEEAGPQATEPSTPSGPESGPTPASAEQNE

Target | log2 fold change [1] | log2 fold change [2] | log2 fold change [3] | log2 fold change [4] | log2 fold change [5] | log2 fold change [6] | log2 fold change [7] | log2 fold change [8] | log2 fold change [9] | log2 fold change [10]
KDELR2 (UniProt P33947) | -0.06 | -0.052 | 0.048 | -0.02 | 0.042 | 0.024 | 0.201 | 0.048 | -0.102 | 0.019
KTN1 (UniProt Q86UP2) | -0.013 | -0.007 | -0.05 | -0.08 | 0.058 | -0.006 | -0.04 | -0.032 | -0.028 | -0.129
MFSD8 (UniProt Q8NHS3) | 0.047 | -0.018 | -0.012 | -0.089 | 0.009 | 0.166 | 0 | -0.054 | -0.033 | -0.091
LBR (UniProt Q14739) | 0.009 | 0.122 | 0.043 | -0.016 | 0.029 | 0.034 | 0.059 | -0.002 | 0.037 | 0.21
MCCC2 (UniProt Q9HCC0) | 0.019 | 0.123 | 0.03 | 0.004 | -0.04 | 0.011 | 0.047 | 0.004 | 0.004 | 0.035
LUC7L2 (UniProt Q9Y383) | -0.001 | 0.122 | 0.013 | 0.098 | -0.218 | -0.031 | 0.008 | -0.143 | -0.03 | -0.072
LTN1 isoform 3 (UniProt O94822) | 0.026 | 0.114 | -0.021 | -0.02 | 0.032 | -0.021 | -0.027 | -0.056 | -0.027 | -0.031
LPCAT3 (UniProt Q6P1A2) | -0.062 | 0.028 | 0.032 | 0.07 | 0.152 | 0.071 | 0.211 | 0.014 | 0.059 | 0.002
MAGOHB (UniProt Q96A72) | 0.011 | 0.124 | 0.025 | -0.002 | -0.16 | -0.013 | -0.032 | 0.071 | -0.157 | -0.061
MARK3 (UniProt P27448) | 0.009 | 0.116 | -0.031 | 0.014 | 0 | 0.008 | -0.032 | -0.578 (active) | -0.221 | -0.208
MAPK9 (UniProt P45984) | 0.007 | 0.027 | 0.031 | -0.02 | 0 | -0.02 | -0.026 | 0.202 | 0.063 | 0.016
LARP4B (UniProt Q92615) | -0.016 | 0.032 | -0.042 | 0.017 | -0.057 | -0.03 | 0.063 | -0.06 | -0.013 | -0.042
LMNA (UniProt P02545) | -0.025 | 0.116 | 0.009 | -0.106 | -0.031 | 0.035 | -0.049 | -0.171 | -0.086 | 0.013
MARCKS (UniProt P29966) | -0.033 | -0.032 | 0.061 | 0.045 | -0.026 | 0.048 | 0.119 | 0.025 | 0.01 | 0.118
MAN2B2 (UniProt Q9Y2E5) | -0.035 | 0.005 | -0.008 | -0.003 | 0.076 | 0.025 | -0.07 | 0.063 | -0.02 | -0.186
MARCKSL1 (UniProt P49006) | -0.001 | 0.072 | -0.047 | -0.02 | -0.031 | -0.039 | -0.015 | -0.063 | -0.005 | 0.039
MAP2K2 (UniProt P36507) | 0.021 | -0.005 | 0.05 | -0.001 | 0.054 | -0.005 | -0.058 | -0.029 | -0.003 | 0.016
MAGEC2 (UniProt Q9UBF1) | -0.026 | 0.024 | -0.099 | -0.018 | -0.003 | 0.03 | -0.011 | -0.004 | -0.022 | 0.051
KIF1B isoform 4 (UniProt O60333) | 0.031 | 0.095 | 0.042 | -0.059 | 0.002 | 0.018 | -0.092 | 0.078 | -0.02 | -0.091
MAPKAPK3 (UniProt Q16644) | 0.034 | -0.012 | 0.431 (active) | -0.041 | 0.024 | -0.069 | 0.256 | 0.029 | 0.021 | -0.054
ILF3 isoform 7 (UniProt Q12906) | -0.068 | -0.084 | -0.266 | -0.004 | -0.049 | 0.099 | -0.061 | -0.01 | 0.054 | -0.186
LIAS (UniProt O43766) | 0.068 | -0.24 (active) | 0.011 | 0.019 | 0.014 | 0.007 | -0.273 | 0.009 | 0.028 | 0
MAGEA9 (UniProt P43362) | 0.05 | 0.032 | 0.001 | 0.076 | -0.07 | 0.074 | -0.021 | -0.058 | -0.191 | 0.018
MED1 (UniProt Q15648) | -0.022 | -0.011 | -0.118 | -0.001 | 0.04 | 0.043 | -0.03 | -0.043 | 0.016 | -0.025
IGFBP4 (UniProt P22692) | -0.03 | -0.14 | 0.023 | 0.093 | -0.124 | 0.178 | -0.051 | -0.217 | 0.108 | 0.076
METAP1D (UniProt Q6UB28) | -0.061 | -0.307 | -0.02 | 0.025 | -0.004 | -0.014 | 0.005 | -0.002 | -0.018 | 0.033
METTL18 (UniProt O95568) | -0.042 | -0.037 | -0.08 | 0.027 | 0.038 | 0.046 | -0.039 | -0.06 | 0.028 | 0.078
ME2 (UniProt P23368) | -0.017 | -0.017 | 0.01 | -0.078 | 0.036 | -0.024 | 0.055 | -0.061 | 0.008 | 0.081
ILRUN (UniProt Q9H6K1) | -0.009 | 0.069 | -0.033 | 0.027 | 0.075 | 0.043 | -0.06 | -0.063 | 0.028 | 0.041
ILF2 (UniProt Q12905) | -0.098 | -0.087 | -0.214 | 0.009 | -0.088 | 0.066 | -0.035 | -0.011 | -0.005 | -0.175
